# Source: ChEMBL document CHEMBL5606460, “ASAP - DENV-2 NS2B-NS3 protease fluorescence single point” (2024)
# Hit rate of the full screen: of about 2,000 compounds, about 110 (5.5%) showed an effect of 50% or more. This is one part of a sample in which strong results are shown more often than they occur.
# Molecular target: Genome polyprotein (dengue virus type 2) (UniProt P29990)
# [1] = Thailand/16681/1984, Concentration 25.0 uM, Number of replicates 1.0
smiles,measurement,setting,value
Cc1cc(CO)c2cccc(NC(=O)COc3cccc(CN)c3)c2n1,inhibition,"Thailand/16681/1984, Concentration 49.95 uM, Number of replicates 2.0, Standard deviation 1.546456211659181 %",9.18%
same,inhibition,"Thailand/16681/1984, Concentration 99.9 uM, Number of replicates 2.0, Standard deviation 0.8863913825569767 %",7.18%
Cc1cc(CO)c2cccc(CC(=O)Nc3cc(O)[nH]n3)c2n1,inhibition,"Thailand/16681/1984, Concentration 49.95 uM, Number of replicates 2.0, Standard deviation 0.30186854167697036 %",9.85%
same,inhibition,"Thailand/16681/1984, Concentration 99.9 uM, Number of replicates 2.0, Standard deviation 0.4943454438060974 %",27.1%
Cc1cc(CO)c2cccc(Cc3ccccc3NC(=O)[C@@H](N)CC(N)=O)c2n1,inhibition,"Thailand/16681/1984, Concentration 49.95 uM, Number of replicates 2.0, Standard deviation 0.9388389208439332 %",28.9%
same,inhibition,"Thailand/16681/1984, Concentration 99.9 uM, Number of replicates 2.0, Standard deviation 1.1783962129832455 %",59.7%
Cc1cc(CO)c2cccc(NC(=O)[C@@H](N)CC(N)=O)c2n1,inhibition,"Thailand/16681/1984, Concentration 49.95 uM, Number of replicates 2.0, Standard deviation 1.8295341709834483 %",-3.67%
same,inhibition,"Thailand/16681/1984, Concentration 99.9 uM, Number of replicates 2.0, Standard deviation 6.049352845396267 %",-1.2%
Cc1cc(CO)c2cccc(Cc3ccccc3NC(=O)[C@H](N)CCO)c2n1,inhibition,"Thailand/16681/1984, Concentration 49.95 uM, Number of replicates 2.0, Standard deviation 1.1804730410904682 %",-2.49%
same,inhibition,"Thailand/16681/1984, Concentration 99.9 uM, Number of replicates 2.0, Standard deviation 1.1029287785847963 %",-0.758%
Cc1cc(Cl)c2cccc(NC(=O)[C@@H]3CCCC[C@H]3N)c2n1,inhibition,"Thailand/16681/1984, Concentration 99.9 uM, Number of replicates 2.0, Standard deviation 1.2808103574664134 %",-9.95%
Cc1cc(CO)c2cccc(NC(=O)CCN)c2n1,inhibition,"Thailand/16681/1984, Concentration 49.95 uM, Number of replicates 2.0, Standard deviation 0.675365146636023 %",28.7%
same,inhibition,"Thailand/16681/1984, Concentration 99.9 uM, Number of replicates 2.0, Standard deviation 0.4014376052982588 %",91.2%
Cc1nc(Cl)c(NC(=O)C2CCN(c3ccc(C=O)cc3)CC2)c(Cl)n1,inhibition,[1],12.8%
CC(C)(CO)NC(=O)c1cc(Cl)cc(NC(=O)Cn2cnccc2=O)c1,inhibition,"Thailand/16681/1984, Concentration 49.5 uM, Number of replicates 2.0, Standard deviation 0.3718016272993385 %",-3.9%
same,inhibition,"Thailand/16681/1984, Concentration 99.01 uM, Number of replicates 2.0, Standard deviation 1.0416819516575477 %",-5.97%
same,inhibition,"Thailand/16681/1984, Concentration 198.0 uM, Number of replicates 2.0, Standard deviation 1.29652000519297 %",-5.4%
O=Cc1ccc(N2CCC(C(=O)N3CCN(C(=O)C(F)(F)F)CC3)CC2)cc1,inhibition,[1],8.59%
Cc1n[nH]c(CC(=O)N2CCC[C@H](n3cnc(C(N)=O)n3)C2)n1,inhibition,"Thailand/16681/1984, Concentration 49.5 uM, Number of replicates 2.0, Standard deviation 0.8615620840433298 %",-1.22%
same,inhibition,"Thailand/16681/1984, Concentration 99.01 uM, Number of replicates 2.0, Standard deviation 0.2938998370290156 %",-1.99%
same,inhibition,"Thailand/16681/1984, Concentration 198.0 uM, Number of replicates 2.0, Standard deviation 1.103757347430939 %",-0.94%
Cn1cc(NC(=O)c2ccccc2C(F)(F)F)c(-c2cnn(C)n2)n1,inhibition,"Thailand/16681/1984, Concentration 49.5 uM, Number of replicates 2.0, Standard deviation 0.32036291597833877 %",-2.97%
same,inhibition,"Thailand/16681/1984, Concentration 99.01 uM, Number of replicates 2.0, Standard deviation 1.175972600606475 %",-3.46%
same,inhibition,"Thailand/16681/1984, Concentration 198.0 uM, Number of replicates 2.0, Standard deviation 1.0582279614459547 %",-3.2%
O=Cc1ccc(N2CCC(C(=O)Nc3ccc4scnc4c3)CC2)cc1,inhibition,[1],13%
O[C@]1(C(F)(F)F)CC[C@H](CNCc2nnc3ccccn23)CC1,inhibition,"Thailand/16681/1984, Concentration 49.5 uM, Number of replicates 2.0, Standard deviation 2.244095461971029 %",4.51%
same,inhibition,"Thailand/16681/1984, Concentration 99.01 uM, Number of replicates 2.0, Standard deviation 1.4092400656614155 %",4.61%
same,inhibition,"Thailand/16681/1984, Concentration 198.0 uM, Number of replicates 2.0, Standard deviation 2.783814769891106 %",1.75%
CCc1nc([C@@H](C)NC(=O)c2ccc(O)c(NC(=O)c3ccncc3F)c2C)n[nH]1,inhibition,"Thailand/16681/1984, Concentration 49.5 uM, Number of replicates 2.0, Standard deviation 0.640305880758115 %",-3.94%
same,inhibition,"Thailand/16681/1984, Concentration 99.01 uM, Number of replicates 2.0, Standard deviation 0.7647439452243474 %",-3.61%
same,inhibition,"Thailand/16681/1984, Concentration 198.0 uM, Number of replicates 2.0, Standard deviation 1.5490355987880475 %",-3.27%
Cc1cn2nnc(C(=O)N[C@H]3CCCCn4c3n[nH]c4=O)c2c(=O)[nH]1,inhibition,"Thailand/16681/1984, Concentration 49.5 uM, Number of replicates 2.0, Standard deviation 0.2359641679366373 %",-0.501%
same,inhibition,"Thailand/16681/1984, Concentration 99.01 uM, Number of replicates 2.0, Standard deviation 0.10523355791430405 %",-0.563%
same,inhibition,"Thailand/16681/1984, Concentration 198.0 uM, Number of replicates 2.0, Standard deviation 0.06258385535382655 %",-1.4%
O=Cc1ccc(N2CCC(C(=O)Nc3nnc(C(F)(F)F)s3)CC2)cc1,inhibition,[1],12.7%
O=Cc1ccc(N2CCC(C(=O)N3CCNC(=O)C34CCCCC4)CC2)cc1,inhibition,[1],13.7%
CCCCN(Cc1ccc(F)cc1)C(=O)C1CCN(c2ccc(C=O)cc2)CC1,inhibition,[1],16.4%
COc1cc(C(=O)Nc2cnc3ccccc3c2)nc(N2CCNCC2)n1,inhibition,"Thailand/16681/1984, Concentration 49.5 uM, Number of replicates 2.0, Standard deviation 9.540542197549359 %",4.46%
same,inhibition,"Thailand/16681/1984, Concentration 99.01 uM, Number of replicates 2.0, Standard deviation 4.349736840709832 %",6.31%
same,inhibition,"Thailand/16681/1984, Concentration 198.0 uM, Number of replicates 2.0, Standard deviation 5.514135579540427 %",7.41%
O=Cc1ccc(N2CCC(C(=O)N3CCCN(c4ccc(C(F)(F)F)cn4)CC3)CC2)cc1,inhibition,[1],9.22%
Cc1cc(CO)c2cccc(Cc3cccc(NC(=O)c4cc(C(=O)O)[nH]n4)c3)c2n1,inhibition,"Thailand/16681/1984, Concentration 49.95 uM, Number of replicates 2.0, Standard deviation 0.024232414845035546 %",4.13%
same,inhibition,"Thailand/16681/1984, Concentration 99.9 uM, Number of replicates 2.0, Standard deviation 0.7422093740247248 %",7.91%
COCc1cc(-c2ccccc2C(=O)Nc2cnn(C)c2)ccn1,inhibition,"Thailand/16681/1984, Concentration 49.5 uM, Number of replicates 2.0, Standard deviation 1.4111132401966338 %",-5.45%
same,inhibition,"Thailand/16681/1984, Concentration 99.01 uM, Number of replicates 2.0, Standard deviation 1.6255328031848963 %",-5.34%
same,inhibition,"Thailand/16681/1984, Concentration 198.0 uM, Number of replicates 2.0, Standard deviation 0.730186058256325 %",-4.12%
O=Cc1ccc(N2CCC(C(=O)NCC(=O)Nc3ccc(F)c(F)c3)CC2)cc1,inhibition,[1],14.1%
